Compound activity deposited in PubChem BioAssay by National Center for Advancing Translational Sciences (NCATS).
FLuc inh-1 = Photinus pyralis luciferase inhibition | purified P. pyralis luciferase, luminescence, biochemical | Potency, µM (titrated, usually from 115 µM), hits mostly inhibitors | actives 2.5% (n = 76,000); further: on the % scale 0 is the no-effect control and ±100 the full control effect; nearly all actives have a fitted effect of over 65% in size
Target sequence (P08659 whole entry, looked up): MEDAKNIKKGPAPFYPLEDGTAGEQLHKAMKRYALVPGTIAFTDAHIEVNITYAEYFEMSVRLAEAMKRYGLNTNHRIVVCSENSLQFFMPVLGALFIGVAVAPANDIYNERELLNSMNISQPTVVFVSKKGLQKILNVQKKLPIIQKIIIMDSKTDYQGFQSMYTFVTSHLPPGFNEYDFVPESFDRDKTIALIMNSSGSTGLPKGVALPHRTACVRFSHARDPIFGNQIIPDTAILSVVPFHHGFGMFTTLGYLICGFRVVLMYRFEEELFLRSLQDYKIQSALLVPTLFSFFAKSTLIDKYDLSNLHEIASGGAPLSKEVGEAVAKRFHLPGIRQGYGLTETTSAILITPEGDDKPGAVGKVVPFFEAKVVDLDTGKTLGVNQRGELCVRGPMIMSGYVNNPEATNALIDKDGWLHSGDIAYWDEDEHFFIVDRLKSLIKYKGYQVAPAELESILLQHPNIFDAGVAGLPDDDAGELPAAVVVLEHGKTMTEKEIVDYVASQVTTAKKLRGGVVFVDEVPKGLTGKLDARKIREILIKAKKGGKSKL
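Purified 10nM P. pyralis luciferase with 10uM D-luciferin and 10uM ATP in 50mM Tris acetate pH 7.5, 10mM Mg acetate, 0.01% Tween-20, 0.05% BSA. qHTS titration; luminescence read by CCD imager.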
hNpr1 antagonist = antagonists of human natriuretic peptide receptor Npr1. P16066. HEK293 hNpr1 GloSensor cGMP, ANP-stimulated luminescence. Potency, µM (top dose mostly 46.3 µM), inactives show at the top dose activity change, negative = inhibition, usual class: inhibitors. actives 1.6% (n = 76,000). AID 1347048; calls by dose curve; further: on the % scale 0 is the no-effect control and ±100 the full control effect; nearly all actives have a fitted effect of over 60% in size
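HEK293 cells stably expressing human Npr1 and cGMP GloSensor pGS-40F, loaded 2 h with 2% GloSensor reagent, given compound 30 min at room temperature. Luminescence read before and 20 min after 0.1 nM hNppA.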
NIH3T3 tox = cytotoxic compounds in NIH 3T3 cells | NIH 3T3 viability, CellTiter-Glo ATP luminescence, 48-72 h | Potency, µM (doses to about 96.7 µM), for inactives: at the highest dose activity change, negative = cytotoxicity, hits mostly inhibitors | actives 4.3% (n = 94,000); further: on the % scale 0 is the no-effect control and ±100 the full control effect; nearly all actives have a fitted effect of over 55% in size
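Cytotoxicity was measured by CellTiter-Glo ATP luminescence after 48 or 72 h compound exposure at 37 °C. Mouse NIH 3T3 fibroblasts were seeded at 400 cells/well and dosed by 23 nL pin transfer.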
HEK293 tox = HEK 293 cell cytotoxicity; actives 6.6% (n = 94,000); HEK 293 viability, ATP luminescence (CellTiter-Glo), 48-72 h; Potency, µM (doses to about 115 µM), inactives show top-dose activity change, negative = cytotoxicity, most hits filed as inhibitors; further: on the % scale 0 is the no-effect control and ±100 the full control effect; nearly all actives have a fitted effect of over 60% in size
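250 HEK 293 cells/well; compound by pintool; incubated 48 or 72 hr at 37 degree Celsius; CellTiter-Glo added, 10 min RT, luminescence imaged.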
FLuc SDR -ATP = firefly luciferase binding stabilization, ATP absent; AID 1963318; Potency, µM (doses to about 32.7 µM), inactives show at the top dose activation (signal gain), actives largely listed as activators; Purified FLuc-C-HiBiT, Nano-Glo HiBiT luminescence, no ATP; actives 7.8% (n = 1,300); shares compounds with FLuc inh-1; further: nearly all actives have a fitted effect of over 55% in size
FLuc SDR ATP = stabilizes firefly luciferase with ATP present. shares compounds with FLuc inh-1. Potency, µM (top dose mostly 32.7 µM), for the others: top-dose activation (gain of signal), hits mostly activators. actives 8.7% (n = 1,300). purified FLuc-C-HiBiT + ATP, HiBiT complementation luminescence;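 further: signal reports ligand binding via conformational change of the enzyme rather than luciferase catalysis; % of control where 0% means no effect; nearly all actives have a fitted effect of over 55% in size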
FLuc inh-2 = blocks firefly luciferase enzymatic activity; shares compounds with FLuc inh-1; Potency, µM (doses to about 32.7 µM), for inactives: top-dose activity change, negative = inhibition, actives largely listed as inhibitors; actives 42% (n = 1,300); purified FLuc-C-HiBiT enzyme, luciferin luminescence; further: on the % scale 0 is the no-effect control and ±100 the full control effect; nearly all actives have a fitted effect of over 70% in size
* = called active by the depositor; i = inactive; ? = inconclusive; · = no result shown; [ ] = another dose, or the depositor's remark. Only some compounds are listed: those with a hit (about 11% of all), similar ones and a draw of the others. Unless noted, the call rests on the fitted dose curve; in most records, active means well fitted curve in the direction sought with a large enough effect; inconclusive means small, poorly fitted or top-dose-only effect, or another doubt; inactive means no such curve, though single readings can be large; an effect the other way counts as inactive or inconclusive. Potency means the concentration at half of the fitted maximal effect.

SMILES | FLuc inh-1 | hNpr1 antagonist | NIH3T3 tox | HEK293 tox | FLuc SDR -ATP | FLuc SDR ATP | FLuc inh-2
COC(=O)CNC(=O)C1CCN(c2nccc(Nc3ccccc3OC)n2)CC1 | · | · | -24.3% | -19.2% | · | · | ·
COc1ccc(-c2nc3ccccc3s2)cc1NC(=O)c1cc2ccccc2o1 | · | · | · | · | 7.3% | 6.6% | -4.4%
COc1cccc(NC(=O)C2(C)CCc3cnc(N4CCOCC4)nc32)c1 (stereo not given) | i | 1.6%[70.6 µM] | ? | ? | · | · | ·
CO[C@H]1[C@H](NC(=O)Cc2c[nH]c3ccccc23)c2ccccc2C12CCNCC2 | i | 5.4% | -6.4% | -8.9% | · | · | ·
CCOCC1(C)COc2ccc(C(=O)Nc3ccc(Cl)cc3)cc2N1 (stereo not given) | 11.2µM* | 31.6µM* | 44.7µM* | 39.8µM* | 16.7%[49.3 µM] | 11.4%[49.3 µM] | ?
Clc1ccc(Nc2ncc(-c3cccnc3)c3c2OCC3)cc1 | 5.01µM* | -22.4%[70.6 µM] | ? | ? | 11.1%[49.3 µM] | 8.3%[49.3 µM] | ?
COc1cccc([S+](=O)([O-])N2CCC3(C2)NC(=O)c2ccccc2CO3)c1 (stereo not given) | i | 0.0% | -26.9% | ? | · | · | ·
COc1ccc(CNC(=O)[C@@H]2C[C@@H](c3ccc(F)cc3)N(Cc3ccccc3)C2)cc1OC | i | -13.6% | -20.9% | ? | · | · | ·
Cc1nc(CN2CC3(CCN(C)C3)c3cc(C(=O)NCC4CC4)ccc32)cs1 (stereo not given) | i | 0.8%[70.6 µM] | ? | -36.9%[172 µM] | · | · | ·
CCN(CC)c1cc(CCC(=O)NCc2ccc(Cl)cc2)ccn1 | i | -12.2% | -18.5% | ? | · | · | ·
Nc1cccc(-c2ccc(N3CCCCC3)nn2)c1 | 0.398µM* | 3.98µM* | 35.5µM* | 35.5µM* | 1.57µM* | 1.24µM* | 0.556µM*
CSc1ccc(-c2cccc(CN3CCC(NC(=O)c4c(C)noc4C)CC3)c2)cc1 | · | · | -22.8% | ? | · | · | ·
O[C@@H]1C[C@@H](c2nc(-c3ccc4c(c3)OCO4)no2)N(Cc2ccncc2)C1 | ? | ? | ? | 89.1µM* | · | · | ·
COCCNc1ncc(-c2cccc(NC(C)=O)c2)c2c1OCC2 | 6.31µM* | ? | ? | ? | 24.1%[49.3 µM] | ? | ?
O=C(NCCN1CCCCC1)c1ccc(N2CC3CC(C2)[C@H]2CCCC(=O)N2C3)nc1 (stereo not given in full) | i | 4.7% | 0.7% | -0.1% | · | · | ·
COc1ccc(-c2cnc(Nc3cccc(N[S+](C)(=O)[O-])c3)c3c2CCO3)cn1 | 14.1µM* | 0.1%[70.6 µM] | ? | 89.1µM* | 16.4%[49.3 µM] | 12.1%[49.3 µM] | ?
CSc1ccc(/C=C/c2nc3ccccc3n2S(=O)(=O)c2cccc(Cl)c2)cc1 | · | · | · | · | 1.97µM* | ? | 0.556µM*
COC(=O)c1cc(C#N)c(N2CCCC(O)(CN(C)C)CC2)nc1C (stereo not given) | i | -8.7% | -22.8% | -22.4% | · | · | ·
CCn1cc(S(=O)(=O)N2CCC(Cc3nncn3-c3ccccc3)CC2)cn1 | · | · | -20.7% | -9.7% | · | · | ·
CCNC(=O)NC[C@@H]1C=C(C)[C@H](Cc2nnc(-c3ccccc3F)o2)C[C@H]1C(C)C | i | -27.5%[70.6 µM] | ? | ? | · | · | ·
CCc1noc(-c2nc(-c3ccc4c(c3)OCO4)no2)n1 | 10µM* | -25.9% | -19.2% | ? | 25.4% | 19.4% | ?
C[C@@H]1C(=O)O[C@H]2[C@H]1CC[C@@]1(C)Cc3sc(NC(=O)c4ccncc4)nc3[C@@H](C)[C@H]21 | 0.501µM* | ? | ? | 56.2µM* | ? | ? | 0.57µM*
COc1ccc(NC(=O)Nc2ccc(C)n(CC(=O)N3CCCC(C)C3)c2=O)cc1 (stereo not given) | 7.08µM* | 3.5% | -28.7% | -16.0% | ? | ? | 7.85µM*
COCCCn1c(=O)c(C(=O)N2CCN(C(=O)C3CCCC3)CC2)nc2cccnc21 | · | · | -12.9% | 1.6% | · | · | ·
CSc1ncc(CN2CCC(n3nccc3NC(=O)Cc3ccccc3)CC2)cn1 | i | -0.4% | -25.2% | -10.8% | · | · | ·
SMILES | FLuc inh-1 | hNpr1 antagonist | NIH3T3 tox | HEK293 tox | FLuc SDR -ATP | FLuc SDR ATP | FLuc inh-2
Cc1ccc(-n2ncc3c(NC4CCCCC4)ncnc32)cc1Cl | · | · | · | · | 32.7% | ? | 2.79µM*
O=C1c2c(nc(COc3ccc(Cl)cc3)n2Cc2ccccc2)NCCN1CC1CCOCC1 | i | -20.3% | ? | ? | · | · | ·
CC(=O)N[C@@H]1C=C[C@@H](c2c(C)nn(-c3ccc(C(F)(F)F)cc3)c2C)C1 | 14.1µM* | ? | 89.1µM* | 79.4µM* | 16.2%[49.3 µM] | ? | ?
Cc1ccc(C(=O)N2CCC(C(=O)N3CCC(N4CCCC4=O)CC3)CC2)cc1 | · | · | -23.7% | -8.1% | · | · | ·
CCOc1ccc2c(n1)CCN(C(=O)Cc1cccc(C)c1)C2 | i | 3.1% | -26.2% | -13.4% | · | · | ·
CNC(=O)CCn1ncc2cc(OCc3ccccc3-c3c(F)cccc3OC)ccc21 | i | 3.9%[70.6 µM] | ? | ? | · | · | ·
O=C1COCC2(CN1Cc1cccc(OC(F)(F)F)c1)CN(c1ccccc1F)C2 | i | 0.3%[70.6 µM] | 89.1µM* | 89.1µM* | · | · | ·
COc1ccccc1CNC(=O)c1ccc2nc(N3CCCCC3)sc2c1 | · | · | · | · | 14.8% | 11.6% | -13.5%
COc1ccc(-c2nc3ccccc3s2)cc1NC(=O)c1ccc(F)cc1 | · | · | · | · | 14.4% | 8.8% | -5.3%
COc1ccc(OCc2cc(C(=O)N3C[C@H]4CC[C@H]3C4)n[nH]2)c(Cl)c1 | 8.91µM* | -17.8% | ? | ? | 13.2% | 12.8% | -5.1%
NC(=O)C1CCN(c2ncnc3c2cnn3-c2cccc(Cl)c2)CC1 | · | · | · | · | 17.2% | 11.5% | -17.8%
COCCN1C(=O)CCc2cc(NC(=O)c3ccc(C)cc3C)ccc21 | 39.8µM* | 0.0% | ? | ? | · | · | ·
CC(CNC(=O)C1CCN(C(=O)c2ncn3c2COC(c2ccccc2)C3)CC1)c1ccccc1 (stereo not given) | 3.55µM* | -13.7% | -21.4% | -15.5% | 10.5% | 1.57µM* | 2.48µM*
Cc1ccc(-c2cc(C(=O)O)n(C)c2)cc1 | 15.8µM* | -13.6% | -28.9% | -0.2% | 10.8% | ? | ?
CCNC(=O)c1coc(COc2ccc3c(c2)C(c2ccc(F)cc2)N(C(=O)CC(C)C)CC3)n1 (stereo not given) | i | -18.0% | ? | ? | · | · | ·
COc1ccc(-c2cc(CC3(NC4CCN(C(C)=O)CC4)COC3)no2)cc1 | i | -1.1%[70.6 µM] | -22.7%[174 µM] | ? | · | · | ·
